# Several values for one entry are separate records, joined by “and”; a condition that tells them apart may be missing. Identical values can stand only once. Results filed as inconclusive are left out. Activity calls are given as the source filed them. Calls come from the whole dose curve; as a rule, active = well fitted cell-killing curve with a large enough effect in the repeat runs; inconclusive = weak or mixed curves, or effect the other way; inactive = flat fitted curve, though single readings scatter.
# Experiment: qHTS assay to identify small molecule agonists of the androgen receptor (AR) signaling pathway in the presence of an antagonist - cell viability counter screen (AID 1259379); note: nearly all actives have a fitted effect of over 25% in size
# Conditions: MDA-kb2 viability, CellTiter-Fluor, 16 h; series mostly up to 92.4 µM; activity change, negative = cytotoxicity: at the top concentration
# Source text: National Center for Advancing Translational Sciences [NCATS]
# NIH Chemical Genomics Center [NCGC]
# U.S. Environmental Protection Agency [EPA]
# National Institutes of Environmental Health Sciences [NIEHS]
# National Toxicology Program [NTP]
# U.S. Food and Drug Administration [FDA]
# Androgen receptor (AR) is an important member of nuclear receptor family. Its signaling plays a critical role in AR-dependent prostate cancer and other androgen related diseases. Considerable attention has been given in the past decades to develop methods to study and screen for the environmental chemicals that have the potential to interfere with metabolic homeostasis, reproduction, developmental and behavioral functions. Therefore AR binding assay for screening against androgen agonists and antagonists can be used to identify potential endocrine disruptors.
# MDA-kb2 cells (from ATCC, deposited by Wilson et al.) are human breast carcinoma cells that were stably transfected with a luciferase reporter gene under control of the MMTV promoter that contains response elements for both androgen receptor (AR) and glucocorticoid receptor (GR). This particular screening for measuring luciferase reporter gene activity using MDA-kb2 cells against Tox21 10K library compounds is a confirmation study on agonist mode screening in the presence of AR-antagonist compound (Nilutamide) at 3.0uM final concentration. The cytotoxicity of the compounds was tested in parallel by measuring the cell viability using CellTiter-Fluor assay system (Promega, Madison, WI) in the same wells.
# Tox21 Assay Protocol Summary:
# MDA-kb2 cells (cells cultured without CO2) were dispensed at 3,000 cells/well in 4uL of culture medium into white wall/solid-bottom 1536-well plates (Corning Life Sciences, Corning, NY) using a Multidrop Combi (Thermo Fisher Scientific Inc., Waltham, MA) dispenser. The assay plates were incubated at 37C and 0% CO2 for 5hr. One uL of 3.0uM (final concentration) Nilutamide or assay buffer was added using two separate tips of Flying Reagent Dispenser (FRD, Aurora Discovery, San Diego, CA). Then 23nL of compounds dissolved in DMSO at 15 concentrations and positive controls were transferred to the assay plates using a Pintool station (Wako, San Diego, CA). The assay plates were incubated at 37C and 0% CO2 for 16 hr. After 15hr incubation at 37C, 1uL/well CellTiter-Fluor reagent (Promega Corporation) was added to each well of the assay plates using FRD. After 1hr incubation at 37C and 0% CO2, the fluorescence signal was measured using a ViewLux plate reader (PerkinElmer, Shelton, CT).
# % is set by controls: 0 for no effect and ±100 for the full control effect; potency is the fitted concentration of half-maximal effect.
SMILES,"activity change, negative = cytotoxicity",Potency
CC(C)(C)c1n[nH]c(=O)n(N)c1=O,1.24% (inactive),
CCc1c(C(=O)O)c(=O)cnn1-c1ccc(Cl)cc1,1.38% (inactive),
CCNc1nc(NC(C)CC)nc(OC)n1 (stereo not given),0.291% (inactive),
CC(C)C(=O)OCc1ccccc1,-1.16% (inactive),
C=CC(=C)CC/C=C(\C)CCC=C(C)C,1.35% [at 19 µM] (inactive),
O=C1Nc2ccc(Cl)cc2[C@@](C#CC2CC2)(C(F)(F)F)O1,-3.63% [at 42.5 µM] (inactive),
CC1=C(/C=C/C(C)=C/C=C/C(C)=C/C(=O)Nc2ccc(O)cc2)C(C)(C)CCC1,,49.8 µM (active) and 23.7 µM (active)
Cc1cc2c(C(C)C)c(O)c(O)c(C=O)c2c(O)c1-c1c(C)cc2c(C(C)C)c(O)c(O)c(C=O)c2c1O,,29.8 µM (active)
COC(=O)CC#N,3.04% (inactive),
COC(=O)[C@]1(C)CCC[C@@]2(C)[C@H]1CC=C1C=C(C(C)C)CC[C@@H]12,-6.42% (inactive),
CC(=O)c1ccccc1N,0.0045% (inactive),
CCCCCCCC(OC)OC,1% [at 42.5 µM] (inactive),
CCCCCCCCCC(=O)N(C)C,0.135% (inactive),
S=P(N1CC1)(N1CC1)N1CC1,0.068% (inactive),
CC(C)(C)C1=CC(=O)C=C(C(C)(C)C)C1=O,2.58% (inactive),
CCC(=O)OCCc1ccccc1,0.0091% (inactive),
NC1(c2ccc(-c3nc4ccn5c(=O)[nH]nc5c4cc3-c3ccccc3)cc2)CCC1,,16.8 µM (active)
NC(=O)C(=O)N/N=C/c1ccc([N+](=O)[O-])o1,-4.8% [at 42.5 µM] (inactive),
C=CCCCCCCC=C,-0.137% (inactive),
CCC1(c2cnc[nH]2)Cc2ccccc2C1,2.2% [at 42.5 µM] (inactive),

SMILES,"activity change, negative = cytotoxicity",Potency
O=C1OC(=O)c2cccc3cccc1c23,0.709% (inactive),
Cc1cc(Nc2ccc(O)cc2)ccc1N,,24.2 µM (active)
CCN(CC)CCSC(=O)C(c1ccccc1)c1ccccc1,-7.65% [at 42.5 µM] (inactive),
CCN=c1cc2oc3cc(NCC)c(C)cc3c(-c3ccccc3C(=O)OCC)c-2cc1C,,272 nM (active) and 306 nM (active)
O=C(NO)c1ccccc1,-3.69% (inactive),
CN(C)CCOC(c1ccccc1)c1ccccc1 (tested in a mixture with another compound),-5.21% (inactive),
CCCCCCOc1ccc(O)cc1,-8.43% (inactive),
CCC(C)c1cc([N+](=O)[O-])cc([N+](=O)[O-])c1OC(=O)OC(C)C (stereo not given),,61.1 µM (active)
C/C=C/C(=O)C1=C(C)CCCC1(C)C,-4.7% (inactive),
C[C@H]1O[C@@H](O[C@H]2[C@@H](O)C[C@H](O[C@H]3[C@@H](O)C[C@H](O[C@H]4CC[C@@]5(C)[C@H](CC[C@@H]6[C@@H]5C[C@@H](O)[C@]5(C)[C@@H](C7=CC(=O)OC7)CC[C@]65O)C4)O[C@@H]3C)O[C@@H]2C)C[C@H](O)[C@@H]1O,,inactive
Cc1ccc(N)cc1O,0.0645% (inactive),
CN1[C@@H]2CC[C@@H]1CC(OC(=O)C(CO)c1ccccc1)C2 (stereo not given in full),-0.379% [at 42.5 µM] (inactive),
Cn1cccc1,1.28% (inactive),
CCN=C1C=CC(=C(c2ccc(N(CC)CC)cc2)c2ccc(N(CC)CC)cc2)c2ccccc21,,2.16 µM (active)
C[C@@H]1CC[C@H]2C(C)(C)[C@H]3C[C@@]12CC[C@@]3(C)O,0.949% (inactive),
O=C1OC(OC(=O)c2cccnc2Nc2cccc(C(F)(F)F)c2)c2ccccc21 (stereo not given),0.267% [at 42.5 µM] (inactive),
CC(=O)C=O,0.275% (inactive),
Cc1cn[nH]c1,-0.749% [at 42.5 µM] (inactive),
CNCC[C@H](Oc1cccc2ccccc12)c1cccs1,,29.8 µM (active)
O=CC1CC1,-0.491% (inactive),

# — PubChem BioAssay (Tox21)
